Measured values reported in PubChem BioAssay AID743279 (National Center for Advancing Translational Sciences (NCATS), 2014).
Out of some 360,000 compounds screened, about 17,000 (4.7%) were called active. Roughly 5% stayed inconclusive and do not appear here. Cut-off read from the data, not from the text of the source: active = activity change below about -50%; inconclusive = mostly about -30% to -49%; inactive = weaker than that. The full list was thinned out, with actives kept by preference.
% is set by controls: 0 for no effect and ±100 for the full control effect.

Assay: qHTS for Inhibitors of Inflammasome Signaling: IL-1-beta AlphaLISA Primary Screen
Conditions: THP-1 LPS/ATP IL-1B secretion, 16 h, at 57.5 µM, active compounds read low
Summary of the method: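 Secreted IL-1B measured by AlphaLISA bead assay after 16 h compound exposure of THP-1 cells; compounds (final up to 57.5 uM) added 1 h before LPS (250 ng/mL) and ATP (1.25 mM) stimulation; lower signal means less secretion.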
In the case of `Cc1cc(C=C2C(=O)NC(=O)NC2=O)c(C)n1-c1ccncc1`, the activity change is reported as -12.3% (inactive). With `COC(=O)CN(CCCl)P1(=O)OCCCN1CCCl` (stereo not drawn) the activity change was 41.8% (inactive). With `O=C(c1cc2nc(-c3ccccc3)cc(-c3ccccc3)n2n1)N1CCC2(CC1)OCCO2` the activity change was -87.9% (active). With `COC1C(O)C(C)OC(OC2CCC3(C=O)C(CCC4C3CCC3(C)C(C5=CC(=O)OC5)CCC43O)C2)C1O` (stereo not drawn) the activity change was -68% (active). For `Cc1cc(C)c2c(c1)NP(=S)(c1ccccc1)N2` (stereo not drawn), the activity change was -11.4% (inactive). In the case of `O=C(CN1CCCCC1)Nc1ccc(Br)cc1C(=O)c1ccccc1Cl`, the activity change is reported as -8.15% (inactive). With `O=c1[nH]c(=S)n(C2CC2)c(O)c1/C=N/N1CCOCC1` the activity change was 33.5% (inactive). For `COc1ccc(NC(=O)N2Cc3ccccc3-n3nncc3C2)cc1`, the activity change was -5.29% (inactive). For `COC(=O)COc1cc(C)cc2oc(=O)c3c(c12)CCCC3`, the activity change was 22.7% (inactive). In the case of `C[C@]12CCC3C(CC[C@H]4[C@H](O)[C@H](O)CC[C@]34C)C1CCC2=O` (stereo partly drawn), the activity change is reported as 8.07% (inactive). With `CCOC(=O)C1SC2(C(F)(F)C(F)F)CC1(O)c1c(c(OC)c3occc3c1OC)O2` (stereo not drawn) the activity change was 0% (inactive). In the case of `CC1([N+](=O)[O-])COP(=O)(Nc2ccc(F)cc2)OC1` (stereo not drawn), the activity change is reported as 15.6% (inactive). In the case of `C[C@]12CCCCC1=CC(=O)C1C2CC[C@@]2(C)C1C[C@@H](F)[C@@H]2O` (stereo partly drawn), the activity change is reported as 0.0265% (inactive). For `CNP1(NC)=Nc2nn(-c3ccccc3)c(N)c2C(c2ccccc2)=N1`, the activity change was -24.6% (inactive). With `Cn1c(C(=O)N2CCC(C(=O)N3CCC4(CC3)OCCO4)CC2)cc2sccc21` the activity change was -11.3% (inactive). With `c1cncc(CNC2=NCCC2)c1` the activity change was 34.2% (inactive). With `O=c1c2ccccc2nc(CBr)n1-c1ccc(Cl)cc1` the activity change was -7.74% (inactive). With `CC(=O)NC(=O)NC(C)Cc1ccccc1` (stereo not drawn) the activity change was 11.5% (inactive). In the case of `COc1ccccc1N=Nc1c(O)[nH]c(=S)[nH]c1=O`, the activity change is reported as 56.6% (inactive). For `COC(=O)C1=C(c2ccccc2)C[C@@H]2CC[C@H]1N2C(=O)N1CCCCC1`, the activity change was -19.1% (inactive). In the case of `C[C@H]1CN([C@@H](C)CO)C(=O)CCCn2nncc2CO[C@H]1CN(C)C(=O)Oc1ccccc1`, the activity change is reported as 16.8% (inactive). For `N#CC1=C(N)Oc2c(c(=O)oc3ccccc23)C1c1ccccc1OC(=O)c1cccs1` (stereo not drawn), the activity change was -86.1% (active). For `Cc1cccc(N2C(=O)NC(=O)/C(=C\c3cnn(-c4ccccc4)c3)C2=O)c1`, the activity change was -60% (active). For `O=C(c1cc(-c2ccncc2)nc2ccccc12)N1CCC2(CC1)OCCO2`, the activity change was 0% (inactive). For `COC(=O)C1=C(c2ccc(F)cc2OCc2ccccc2)C[C@@H]2CC[C@H]1N2C(=O)NCc1ccc(C(C)(C)C)cc1`, the activity change was -29.4% (inactive). In the case of `CCC(C)(O)C(=O)OC1C(=O)OC2CC3C(C)=CC(=O)C(O)C3(C)C3C4(O)OCC23C1C(C)C4O` (stereo not drawn), the activity change is reported as -100% (active). With `C[N+]1(C)CCOC(O)(c2ccc(-c3ccc(C4(O)C[N+](C)(C)CCO4)cc3)cc2)C1` (stereo not drawn) the activity change was 7.41% (inactive). In the case of `CSCCC(c1nnnn1C(C)(C)C)N1CCC(n2c(=O)[nH]c3ccccc32)CC1` (stereo not drawn), the activity change is reported as -2.99% (inactive). For `C=C(C)C1(CCCC)C(=O)NC(=S)NC1=O`, the activity change was 11.5% (inactive). For `O=c1[nH]c2ccccc2n1C1CCN(C(c2ccccc2)c2nnnn2Cc2ccccc2)CC1` (stereo not drawn), the activity change was -56.7% (active). In the case of `CC(=CCOc1ccc2ccc(=O)oc2c1)C1=CC(=O)C(C)(C)O1`, the activity change is reported as -91.3% (active). For `O=C(O)C1CSC(c2cccnc2)N1` (stereo not drawn), the activity change was 0% (inactive). For `COc1ccc(CNCCc2ccc3c(c2)OCO3)c(OC)c1OC`, the activity change was -11.8% (inactive). In the case of `C[C@H]1CN([C@@H](C)CO)C(=O)CCCn2nncc2CO[C@H]1CN(C)C(=O)Oc1cccc2ccccc12`, the activity change is reported as 24.1% (inactive). With `CCC1(C)CC(CCNCc2ccc(N(C)C)cc2)(c2ccc(F)cc2)CCO1` (stereo not drawn) the activity change was -72.1% (active). For `O=C1NCN(c2ccccc2)C12CCN(C(c1cccs1)c1nnnn1C1CCCCC1)CC2` (stereo not drawn), the activity change was -18.5% (inactive). For `CN1CCN(C(=S)SCC(=O)Nc2ccc(Cl)cc2C(=O)c2ccccc2)CC1`, the activity change was -88% (active). With `O=C(CCC(=O)N1C[C@H]2C[C@@H](C1)c1cccc(=O)n1C2)NCc1ccccc1C(F)(F)F` the activity change was -1.41% (inactive). In the case of `Nc1ccc(Cc2ccc(N)c(Cl)c2)cc1Cl`, the activity change is reported as -24.6% (inactive). For `Clc1cccc(Cl)c1Cl`, the activity change was -12.8% (inactive). In the case of `S=C(NCCc1ccccc1)N1Cc2cc(N3CCOCC3)ccc2-n2nncc2C1`, the activity change is reported as -27% (inactive). For `O=C(CCN1CCCCC1)NCC(=O)Nc1ccc(Br)cc1C(=O)c1ccccc1`, the activity change was -10.3% (inactive). For `OC1/C(=C/c2ccc(C(F)(F)F)cc2)N2CCC1CC2` (stereo not drawn), the activity change was 22.5% (inactive).
